The list is not random: actives were taken first. Their share in the collection is about 1.4%.
PV pol inh = poliovirus RdRp elongation inhibitors, primary screen, biochemical, fluorescence polarization, total intensity. poliovirus polymerase elongation; stronger effect = lower value. % elongation, % (compound at 16.7 µg/mL). actives 0.66% (n = 150,000); in the data active means % elongation below about 90%
Mtb MbtI inh = MbtI salicylate synthase inhibitors, primary screen, biochemical, fluorescence intensity; P9WFX0; purified MbtI enzyme, fluorescence intensity read-out; inhibition, % (no concentration beside the values); actives 0.89% (n = 100,000); in the data active means inhibition mostly above about 56%, no sharp cut-off; inactive means mostly below about 77%
Target sequence (P9WFX0 whole entry, looked up): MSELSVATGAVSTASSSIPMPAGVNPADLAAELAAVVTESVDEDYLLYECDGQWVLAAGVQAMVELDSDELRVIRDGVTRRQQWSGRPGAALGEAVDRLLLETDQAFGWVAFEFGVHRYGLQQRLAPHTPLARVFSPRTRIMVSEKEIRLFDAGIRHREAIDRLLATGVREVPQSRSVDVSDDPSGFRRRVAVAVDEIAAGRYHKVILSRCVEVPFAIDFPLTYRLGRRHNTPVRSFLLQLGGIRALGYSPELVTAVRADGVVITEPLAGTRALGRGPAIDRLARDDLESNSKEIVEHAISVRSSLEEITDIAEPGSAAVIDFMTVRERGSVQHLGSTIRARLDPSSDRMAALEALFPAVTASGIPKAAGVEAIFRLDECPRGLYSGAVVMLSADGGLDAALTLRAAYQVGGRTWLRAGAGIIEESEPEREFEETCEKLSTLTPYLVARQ
MenB inh = M. tuberculosis MenB inhibitors, primary screen, biochemical, absorbance; MenB enzyme assay, absorbance read-out; inhibition, % (no concentration beside the values); actives 0.43% (n = 100,000); in the data active means inhibition above about 21%, passing the limit was not always enough
Active calls of the source: *; i = inactive; . = no result given; ! = not confirmed by another sample.

SMILES	PV pol inh	Mtb MbtI inh	MenB inh
O=c1c(Cl)c(Nc2ccc(F)cc2)cnn1-c1ccccc1	84*	3	3
Cc1ccc(C(=O)Sc2nc(C)cc(C)n2)cc1	103	78*	-8
Cc1ccc(Cn2c(=S)[nH]c3ccccc32)cc1	.	46	-30
COC(=O)c1ccc(O)c(C(=O)OC)c1	0.0*	-126	-2
N#C/C(=C\c1ccc(N2CCOCC2)cc1)C(=O)NCc1ccccc1	110	-11	-168
CC(/C=C1\SC(=S)N(CCC(=O)Nc2ccc(O)c(C(=O)O)c2)C1=O)=C\c1ccccc1	103	10	-135
COc1ccc(-c2nnc(SC)n2-c2ccccc2)cc1	103	-11	-16
c1ccc(Nc2ccccc2)cc1	104	-8	-16
COC(=O)C1(c2ccccc2)NC(c2ccc(O)cc2)C2C(=O)N(c3ccc4c(c3)OCCO4)C(=O)C21 (stereo not given)	104	-7	-39
Cc1ccc(C(=O)NCC2CCCO2)cc1 (stereo not given)	102	5	8
Brc1ccc(C2=Nn3c(Cn4nnc5ccccc54)nnc3SC2)cc1	69*	68*	-5
Cc1ccc(-c2noc(=O)n2CC(=O)Nc2ccc(S(=O)(=O)N3CCCC3)cc2)cc1	103	-3	-16
COCCNC(=S)N1c2ccccc2CC1C (stereo not given)	84*	64*	-33
O=C(CSc1nnc(-c2cc3ccccc3[nH]2)n1-c1ccccc1)N1CCNC1=O	58*	2	3
COc1ccc(OCCC(=O)Oc2ccc(OC)cc2)cc1	97	-10	-25
CC(C)CN(CC(C)C)Cn1c(=O)oc2ccccc21	103	-2	6
CC(=O)NC(=S)Nc1cccc(C)c1	101	6	-16
COc1cccc(NC(=S)N=Nc2c(O)n(C)c3ccc(S(=O)(=O)N4CCOCC4)cc23)c1	97	-6	0
CC1CN(C(=S)NCCc2ccccc2)CC(C)O1 (stereo not given)	98	9	7
CCC1CCCCN1C(=O)c1cc2cc(OC)ccc2oc1=O (stereo not given)	104	90	-17
CCN(CC)CCNC(=O)c1ccc2c(c1)sc1nc(-c3ccc(F)cc3)cn12	89*	.	.
Cc1cc(OCC(=O)c2ccc(F)cc2)c2c3c(c(=O)oc2c1)CCC3	100	-8	.
N#Cc1cc2c([nH]c1=S)CCCC2	98	102*	-217
CC(N=C1NS(=O)(=O)c2ccccc21)C(=O)O (stereo not given)	102	194	4
c1ccc(CN2CCN(C3CCNCC3)CC2)cc1	102	3	-30
SMILES	PV pol inh	Mtb MbtI inh	MenB inh
C=C1c2cccc(O)c2C(O)=C2C(=O)C3(O)C(O)=C(C(N)=O)C(=O)C(N(C)C)C3C(O)C12 (stereo not given)	102	38	-20
Cc1ccc(C)c(SCC(=O)NC(C)C(c2cccs2)N2CCCC2)c1 (stereo not given)	99	3	.
O=C1CCCC1Sc1nnnn1-c1ccccc1 (stereo not given)	102	-2	-6
CCN(CC)c1cc(-c2cccs2)nc(SCC(=O)c2cccs2)c1C#N	77*	.	-5
CCOC(=O)c1sc(N(C)C(C)=O)nc1C	99	19	39*
O=c1[nH]c2ccccc2c(=O)n1NC(=S)NC1CC2CCC1C2 (stereo not given)	98	-5	-6
O=C(c1ccccc1)c1ccccc1C(=O)c1ccccc1	109	-2	-20
Cc1ccccc1Nc1nn2c(=O)c3ccc(C(=O)NCc4ccccc4)cc3nc2s1	104	.	.
O=C1NC(=O)/C(=C\c2cccs2)S1	96	14	-28
CSc1nnnn1-c1ccccc1	103	.	4
O=C(/C=C/c1ccccc1)Oc1nc2ccccc2s1	85*	.	3
Cc1ccc(C(=O)c2sc(Nc3ccc(F)cc3)c(C#N)c2N)cc1	77*	.	.
Cc1ccc(CC/C=N/N=C2\NC(=O)CS2)o1	102	13	2
Cc1ccc(C(=O)N[C@@H](C)c2nc3ccccc3[nH]2)cc1	104	-12	-19
O=C(c1cccnc1Nc1ccccc1F)N1CCCCC1	100	8	39*
COc1ccc(C2c3sc(=O)[nH]c3SC3C(=O)N(c4ccc(Br)cc4)C(=O)C32)cc1 (stereo not given)	.	-2	.
O=C(/C=C/c1cn(-c2ccccc2)nc1-c1cccnc1)NCCCn1ccnc1	106	-2	-14
CCN1CCCC1CN(Cc1cc2cc(OC)ccc2[nH]c1=O)C(=O)Nc1ccccc1 (stereo not given)	102	89	19
Oc1nc2ccccn2c1-c1c(O)nc2ccccn12	21*	6	.
O=C(N/N=C/c1ccc(N2CCCCC2)o1)c1ccco1	98	12	-48
O=C(Nc1ccc2c(c1)OCCCO2)c1cn(-c2ccccc2)nc1-c1cccs1	107	39	-25
COc1ccc(C/C(N)=N/O)cc1OC	101	1	21*
CCOC(=O)CN(C)c1nc(-c2ccc(OC)c(OC)c2)cs1	104	-8	-17
CCC(C)(C)C(=O)NCc1ccc2c(c1)OCO2	105	.	4
O=C(CSc1ccccn1)c1ccc(F)cc1	99	86*	-10
SMILES	PV pol inh	Mtb MbtI inh	MenB inh
CCN(CC)S(=O)(=O)c1ccccc1	100	-7	2
O=C1C(c2ccncc2)=C(O)c2ccccc21	101	23	-124
O=c1c(=Nc2ccc(O)cc2)c(=O)c2ccccc12	49*	42	.
COc1ccc(C2CC(c3ccc4ccccc4c3)=NN2C)cc1 (stereo not given)	105	107	-42
COC(=O)COc1ccc2cccc(-n3cnnn3)c2c1	101	90	39*
CCCCC(=O)c1ccc(C)[nH]c1=S	103	.	-3
O=C(NC1CCCCC1)C1c2ccccc2C(=O)N1C1CCCC1 (stereo not given)	105	-6	-36
CCC(=O)C1=C(c2ccc(F)cc2)N(C(=O)CC)n2cnnc2S1	86*	.	.
O=C(N/N=C/c1cccnc1)C1=NNC(=O)C1CCO (stereo not given)	107	24	-44
CS(=O)(=O)c1nc2ccccc2s1	89*	.	7
CCOC(=O)c1c(NC(=O)COc2ccc(CC)cc2)sc2c1CCCC2	107	.	.
Cc1cccc(N2CCCn3c2nc2c3c(=O)n(C)c(=O)n2C)c1	102	-11	1
CCN(CC)Cc1nc2sc(C)c(C)c2c(=S)[nH]1	101	80*	-73
O=C(c1ccc(F)cc1)N1CCc2ccccc2C1	85*	.	-16
CC(C)c1nc(=S)[nH][nH]1	84*	87*	-8
O/N=c1/sc2ccccc2n1CCS	99	69*	15
COc1cccc(N2C(=O)CC(Sc3nnc(C)s3)C2=O)c1 (stereo not given)	101	100*	9
Cc1cc(OCC(=O)OC(C)C(N)=O)c(C(C)C)cc1Cl (stereo not given)	101	1	7
CCS(=O)(=O)Nc1cccc(-c2cn3ccccc3n2)c1	100	130	-9
CCCNCc1ccccc1	99	-2	32*
Cc1cc(NC(=S)N(C)C)ccc1Br	97	96*	-5
Cn1nc(C(=O)N2CCCCC2)c2c1-c1ccccc1SC2	101	87*	0

Assay outcomes (PubChem BioAssay)
